# Measurements reported in PubChem BioAssay AID602248 (The Scripps Research Institute Molecular Screening Center, 2012).
# In all, about 360,000 compounds went through this assay and about 1,700 (0.47%) were called active. Many of the other results were omitted from the sample, so actives are more common in it than they were. Values without a mark were called inactive. No stated cut-off is given here; in the data, active means activation above about 15%; inactive means the rest.
# Experiment: counter-screen for M1 agonists: effect in parental CHO-K1 cells (AID 602248);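 further: untransfected CHO-K1 host cells lacking M1 receptor as counterscreen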
# Conditions: Fluo-8 calcium fluorescence, at 3 µM, active compounds read high, scaled to maximal ATP response, vehicle zero
row,SMILES,activation
1,COc1ccc(C)cc1NC(=O)C(OC(=O)c1cccc(S(=O)(=O)N(C)c2ccccc2)c1)c1ccccc1 (configuration not stated),-0.35%
2,CC(C)CC(=O)NC(=S)Nc1ccc(F)cc1F,1.3%
3,Cc1ccc(NS(=O)(=O)c2cn(C)c(=O)n(C)c2=O)c(C)c1,0.05%
4,NS(=O)(=O)c1ccc(NC(=O)COC(=O)c2c3c(nc4ccccc24)/C(=C\c2ccc4c(c2)OCO4)CCC3)cc1,17.2% (active)
5,CCCCNC(=O)c1nc(C2CCN(S(=O)(=O)c3ccc(F)c(F)c3)CC2)oc1-c1cccc(C(F)(F)F)c1,2.76%
6,O=C(Cn1ccc([N+](=O)[O-])n1)NCc1cccs1,0.12%
7,CNC[C@H]1OCc2cnnn2CCCC(=O)N([C@H](C)CO)C[C@@H]1C,0.47%
8,Cc1ccc(CN(Cc2cccnc2)C(=S)Nc2cccc(Cl)c2C)cc1,0.06%
9,c1ccc2c(c1)OCC(CNc1ncnc3nc[nH]c13)O2 (configuration not stated),109% (active)
10,Cc1ccc(S(=O)(=O)N2CCC3(CC2)OCCO3)c(C)c1,0.97%
11,Cc1ccc(S(=O)(=O)N(C)C)cc1NC(=O)COC(=O)C1COc2ccccc2O1 (configuration not stated),1.48%
12,O=C(CCCN1CCc2[nH]c3ccc(F)cc3c2C1)c1ccc(F)cc1,24% (active)
13,COc1ccccc1CNc1nc(Nc2ccccc2Cl)c2sccc2n1,7.11%
14,CC(C(=O)N1CCc2ccccc21)N(C)CC(=O)Nc1ccc(F)cc1 (configuration not stated),1.77%
15,COC(=O)c1nc2n(n1)C(c1ccc([N+](=O)[O-])cc1)C(C(=O)Nc1ccc(Cl)cc1)=C(C)N2 (configuration not stated),0.7%
16,O=C(OCCN=C1NS(=O)(=O)c2ccccc21)c1cccc([N+](=O)[O-])c1,1.57%
17,Cc1ccc(C)c2c1cc(C)c1nnc(SCC(=O)Nc3cccc(C(=O)O)c3)n12,1.47%
18,O=C(O)CCCC(=O)Nc1ccc(Oc2cccc(C(F)(F)F)c2)nc1,0.38%
19,CC(=O)c1ccccc1NC(=O)COC(=O)C1COc2ccccc2O1 (configuration not stated),0.64%

row,SMILES,activation
1,CCCCN1C(=O)C(=O)N(CC(=O)Nc2cccc(C(C)=O)c2)C1=O,-0.29%
2,CN(c1ccccc1)S(=O)(=O)c1ccc(NC(=O)COc2ccccc2)cc1,7.3%
3,O=C(/C=C/c1c(Cl)cccc1Cl)NCc1ccccc1,0.05%
4,COc1cc(OC)c(N2CC(C(=O)Nc3cc(Cl)ccc3N3CCOCC3)CC2=O)cc1Cl (configuration not stated),4.62%
5,Cc1ccc(Cc2cncc(O)c2)cc1S(=O)(=O)O,0.27%
6,O=C(CCCN=C1NS(=O)(=O)c2ccccc21)OCC(=O)c1ccc(F)c(F)c1,16.5% (active)
7,CN1CCN(C(=O)c2cnn(-c3ccccc3)c2NC(=O)c2ccc([N+](=O)[O-])cc2)CC1,0.79%
8,CCOC(=O)CC1=CC(=O)Nc2ccccc2N1,0.86%
9,CC(=O)Nc1cccc(C(=O)OCC(=O)c2ccc3c(c2)OCO3)c1,3.56%
10,OCCN1CCN(c2ncnc3c2ncn3[C@H]2CN(Cc3ccco3)C[C@@H](CO)O2)CC1,0.92%
11,COc1cccc(CNc2nc(NCc3ccccc3OC)nc3ccsc23)c1,8.82%
12,O=C(NNC(=O)c1csc(-c2cccnc2)n1)Nc1ccc(Cl)cc1,0.53%
13,Nc1nc(CSc2nnnn2-c2ccccc2)nc(Nc2ccccc2)n1,1.93%
14,Cc1ccc(Oc2cc(NC(=O)CCCn3nc(C)c([N+](=O)[O-])c3C)cc([N+](=O)[O-])c2)cc1,0.22%
15,CC(C)(c1ccccc1)c1ccc(OCCN2CCCC2)cc1,1.86%
16,COc1cc(OC)c(C(=S)N2CCCC2)cc1OC,-0.12%
17,CC(C)S(=O)(=O)c1csc(NC(=O)Nc2ccc(Cl)cc2)c1Cl,16% (active)
18,COc1ccc(-c2ccc3c(c2)C2CC3CCN2CCC#N)cc1 (configuration not stated),4.03%
19,COc1ccccc1CCC(=O)NNC(=O)c1ccncc1,0.44%

row,SMILES,activation
1,CCN1C(=O)C(=O)N(CC(=O)Nc2cc(C)ccc2C)C1=O,0.48%
2,CSc1c(SCc2ccccc2)cnn(Cc2ccccc2)c1=O,18.2% (active)
3,O=C1CCC(=O)N(O)CCCCCNC(=O)CCC(=O)N(O)CCCCCNC(=O)CCC(=O)N(O)CCCCCN1,-0.15%
4,Cc1ccc(S(=O)(=O)N(C)c2ccc(OCC(=O)NC3=NCCS3)cc2)cc1,22.6% (active)
5,COc1ccc(/C(N)=N/OC(=O)CCCc2ccccc2)cc1,-0.55%
6,Cc1ccc2c(=O)oc(N(C)C)nc2c1,-0.31%
7,CCCCC(=O)NCc1ccc(F)cc1,-0.33%
8,CN(C)c1ccc(/C=C2\NC(=S)N(Cc3ccccc3)C2=O)cc1,27.4% (active)
9,CN1C(=O)c2cccc3c(N)ccc(c23)C1=O,28.8% (active)
10,O=C(Nc1cccc(Cl)c1)Nc1ccccc1NS(=O)(=O)c1cccs1,15.3% (active)
11,COC(=O)c1ccc(CSc2ccc3nnc(-c4ccccc4)n3n2)o1,2.77%
12,CCCn1c(=O)c2ccccc2n2c(SCC(=O)/C(C#N)=C(\C)N)nnc12,-0.17%
13,COc1ccc(NC(=O)CSc2nncc(=O)n2N)cc1OC,1.17%
14,CCC(=O)c1cc(F)ccc1OCC(=O)Nc1ccc2c(c1)OCCO2,0.59%
15,Nc1ccc2[nH]c(=S)sc2c1,0.51%
16,O=C(NCCCN1CCCC1=O)c1cccc(S(=O)(=O)NCc2ccccc2)c1,0.5%
17,O=C(NCCCN1CCN(c2ccc(F)cc2)CC1)Nc1ccc([N+](=O)[O-])cc1,15.1% (active)
18,CC(=O)Oc1ccc(-c2cccc(C(=O)N3CCCCC3)c2)cc1,2.44%
19,Cc1ccc(S(=O)(=O)N(C)CC(=O)NCC(c2ccc(F)cc2)N2CCOCC2)cc1 (configuration not stated),0.75%
